Screens deposited in PubChem by several laboratories.
MazF activator – activators of E. coli MazEF toxin-antitoxin RNase, primary screen, biochemical, fluorescence, uHTS | activation, % at 20 µM | FAM/BHQ RNA-DNA oligo cleavage fluorescence, 5 h | 350,000 tested, 0.32% active | Endoribonuclease toxin MazF (Escherichia coli (strain K12)), P0AE70; in the data active = activation above about 50%
Target sequence (P0AE70 whole entry, looked up): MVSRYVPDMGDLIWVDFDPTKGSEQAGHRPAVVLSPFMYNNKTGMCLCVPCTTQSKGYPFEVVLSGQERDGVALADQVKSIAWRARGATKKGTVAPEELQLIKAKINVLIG
SARS 3CLpro inh-1 – SARS-CoV 3CLpro protease inhibitors, primary screen, biochemical, quenched FRET; recombinant SARS-CoV 3CLpro, quenched FRET peptide cleavage; inhibition, % at 6 µM; Replicase polyprotein 1ab (Severe acute respiratory syndrome coronavirus), P0C6X7; AID 1706, 2009; 290,000 tested, 0.14% active; in the data active = inhibition above about 12%
Yp Topo-I inh – Yersinia pestis topoisomerase I inhibitors, primary screen, biochemical, cleavage product accumulation, plate reader, single point; DNA topoisomerase I (Yersinia pestis CO92); Y. pestis Topo-I cleavage product accumulation; activity, % at 10 µM; 360,000 tested, 0.064% active; AID 504884, 2011; in the data active = activity above about 50%, passing the limit was not always enough
SSB-PriA inh – inhibitors of Klebsiella pneumoniae PriA binding to SSB C-terminal tail, primary screen, biochemical, AlphaScreen; 430,000 tested, 0.6% active; PriA–SSB C-terminal tail interaction (Klebsiella pneumoniae); inhibition, % at 33 µM; AlphaScreen SSBct-PriA binding, biotinylated peptide; in the data active = inhibition mostly above about 37%, no sharp cut-off; inactive = mostly below about 20%;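 note: plate controls were negative control peptide for no effect and reference peptide for full effect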
SARS 3CLpro inh-2 – confirmation of SARS coronavirus 3C-like protease inhibitors, retest, confirmation, biochemical; shares compounds with SARS 3CLpro inh-1; QFRET protease activity assay, 3CLpro; inhibition, % at 6 µM; 380 tested, 36% active; in the data active = inhibition above about 13%
* = called active by the depositor; i = inactive; · = no result shown. Rows were chosen to be rich in hits. Some 0.9% of all compounds tested hit in one or more screens of this group.

SMILES	MazF activator	SARS 3CLpro inh-1	Yp Topo-I inh	SSB-PriA inh	SARS 3CLpro inh-2
O=S(=O)(NCC1CCN(Cc2ccccc2)CC1)c1ccc(Cl)s1	·	·	·	-8	·
CCCCN1C(=O)C(NC(C)=O)c2cc(Br)ccc21 (configuration not stated)	2	4	8	18	·
Oc1ccc(Cl)cc1Cc1cc(Cl)ccc1O	-5	13*	-16	5	7
CCOc1ccc(-c2cc3c(=O)n(Cc4nc(-c5cccc(C(F)(F)F)c5)no4)ccn3n2)cc1	·	·	·	-4	·
Cc1cc(C)c2nc(C)cc(NC(=O)c3ccc(Br)o3)c2c1	·	·	·	-10	·
Oc1c(Cl)cc(Cl)cc1/C=N/c1nccs1	10	1	-8	·	·
COc1cccc(NC(=S)NN=C2CC(C)(C)Oc3ccc(O)cc32)c1	·	·	·	40*	·
Cn1nc(N2CCC(C(=O)NCCc3csc(-c4ccccc4)n3)CC2)ccc1=O	·	·	·	-15	·
CCCCOc1ccc(CONS(=O)(=O)c2ccc(NC(C)=O)cc2)cc1Cl	-3	19*	0	-8	8
O=C(O)c1ccc(CN(Cc2ccccc2)S(=O)(=O)c2ccc(Cl)cc2)cc1	3	13*	1	10	4
Cc1sc(NC(=O)CCl)c(C(=O)c2ccccc2)c1C	-2	14*	4	15	36*
COc1ccc(S(=O)(=O)NCCOc2cc(N3CCCC3)ncn2)cc1F	·	·	·	0	·
O=C(CSc1nc2[nH]ncc2c(=O)[nH]1)Nc1ccc([N+](=O)[O-])cc1	·	·	·	19	·
CCOc1cc2c(C#N)c(N3CCCC3)nc(N)c2c(N)n1	8	·	3	-3	·
COc1cccc(C(C(=O)NCC2CCCO2)N(C(=O)Cn2nnc3ccccc32)c2ccc(NC(C)=O)cc2)c1OC (configuration not stated)	7	15*	3	-4	9
O=C(Cn1nnc(-c2ccccc2NC(=O)c2ccccc2F)n1)NCc1ccco1	-11	12*	1	-5	1
CN(CC#CCNC(=O)CN(C)S(C)(=O)=O)Cc1ccccc1	·	·	·	-13	·
CCc1cc2c(=O)c(-c3nc4ccccc4n3C)c(COCC(=O)O)oc2cc1O	7	0	4	-1	·
CCCN(CCC)c1ccc(C(=S)N2CCN(C(=S)Nc3ccccc3)CC2)cc1	·	·	·	-2	·
CC1(C)Cc2c(sc3nc(-c4cc5ccccc5o4)n(N)c(=O)c23)CO1	9	13*	20	-10	-5
COc1ccc(N(C(=O)Cn2nnc3ccccc32)C2(C(=O)NC3CCCC3)CCCCC2)cc1	-1	30*	31	8	43*
CSc1ccccc1OCc1cc(C(=O)N(C)Cc2cnccn2)no1	1	14*	5	-1	1
CCCN1CCCc2cc(CCNC(=O)OCC)ccc21	·	·	·	71	·
Cc1cccc(Nc2nnc(SCC(=O)Nc3ncc(C(F)(F)F)cc3Cl)s2)c1C	-2	13*	1	3	3
COc1ccc(NC(=O)c2ccc3c(=O)n(-c4ccc(OC)cc4OC)c(=S)[nH]c3c2)cc1	7	14*	-9	6	-4
SMILES	MazF activator	SARS 3CLpro inh-1	Yp Topo-I inh	SSB-PriA inh	SARS 3CLpro inh-2
COC(=O)c1cc2sccc2n1CC(=O)Nc1ccc(OC)c(OC)c1OC	-11	14*	5	0	-4
CN(C)S(=O)(=O)c1cccc(NC(=S)N/N=C/c2cc(Br)ccc2O)c1	-27	15*	-3	·	5
Nc1ccc2nn(-c3ccccc3)nc2c1	9	1	-8	-3	·
COc1cc(C(=O)N2CCCC(c3nnc(C)s3)C2)cc(OC)c1OC (configuration not stated)	·	·	·	3	·
CC[C@@]12C(=O)N(c3cccc(F)c3)C(=O)N1[C@H](c1ccc(F)cc1)[C@@H]1C(=O)N(C3CCCCC3)C(=O)[C@@H]12	7	16*	4	3	8
COc1ccc(CC(=O)N2CCc3cnc(N4CCOCC4)nc3C2)cc1OC	·	·	·	-14	·
